Source: PubChem BioAssay
CYP2C19 activ: human CYP2C19 activators, primary screen, biochemical, luminescence | Cytochrome P450 2C19 (Homo sapiens), P33261 | recombinant CYP2C19, luciferin-H EGE luminescence; stronger effect = higher value; 0 = fully inhibited enzyme, 1 = untreated enzyme | activation factor at 5 µM | 96,000 tested, under 10 active | AID 1025, 2008;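 active = activation factor of at least 2 at 5 µM in the primary screen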;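 also: 0 = wells with 2.5 mM tranylcypromine and 1 = vehicle-only wells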
Cav32 inh: Cav3.2 calcium influx blockers – cell-based, Fluo-4 calcium fluorescence, FDSS, MLSMR library, primary screen; Voltage-dependent T-type calcium channel subunit alpha-1H (Homo sapiens), O95180; Cav3.2-expressing cells; stronger effect = lower value; B-score at 10 µM; 4% of 100,000 active;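 active = single-dose well whose peak fluorescence ratio is a statistical outlier from its plate by either plate-standardised score or position-corrected B-score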
CYP2C19 inh: blockers of cytochrome P450 2C19 activity – biochemical, luminescence, ADME assay, primary screen; inhibition, % at 5 µM; CYP2C19 Supersomes, luciferin-H EGE luminescence, 30 min; P33261; 21% of 96,000 active;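 active = CYP2C19 inhibition above a set limit at 5 µM in the primary screen, cut at about 50% in these data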;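 also: plate controls were negative control wells for no effect and 2.5 mM tranylcypromine positive control for full effect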
CYP2C9 activ: human CYP2C9 activators, primary screen, biochemical, luminescence | activation factor at 5 µM | recombinant CYP2C9, luciferin-H conversion; stronger effect = higher value; factor 1 = untreated enzyme, 0 = blocked | 1.4% of 96,000 active | AID 1024, 2008;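 active = activation factor of 2 or more for CYP2C9 at a 5 µM dose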;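 also: 0 = sulfaphenazole-blocked wells and 1 = vehicle-only wells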
Target sequence (P11712 whole entry, looked up): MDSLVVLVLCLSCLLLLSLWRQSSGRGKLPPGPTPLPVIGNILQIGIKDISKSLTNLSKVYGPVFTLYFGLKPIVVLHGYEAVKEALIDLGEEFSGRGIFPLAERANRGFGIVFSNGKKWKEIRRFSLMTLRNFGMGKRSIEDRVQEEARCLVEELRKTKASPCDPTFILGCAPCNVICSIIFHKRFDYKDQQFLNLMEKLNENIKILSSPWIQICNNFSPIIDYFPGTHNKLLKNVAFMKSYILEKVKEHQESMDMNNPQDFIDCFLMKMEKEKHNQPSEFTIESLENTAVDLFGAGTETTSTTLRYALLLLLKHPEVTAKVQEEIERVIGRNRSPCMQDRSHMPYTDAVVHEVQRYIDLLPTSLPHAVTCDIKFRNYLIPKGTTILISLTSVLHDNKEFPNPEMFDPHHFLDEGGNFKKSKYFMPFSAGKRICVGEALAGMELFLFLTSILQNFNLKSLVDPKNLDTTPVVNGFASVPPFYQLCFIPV
PTK2B oligo ant: antagonists of Pyk2 self-association, primary screen, Q293 cells, FERM NanoBiT luminescence, HTS. Protein-tyrosine kinase 2-beta (Homo sapiens), Q14289. stronger effect = lower value. z-score (the deposit names both 25 µM and 10 µM). 0.83% of 99,000 active. AID 1347419, 2020;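 active = Z-score of -3 or lower, scaled per plate to the spread of control and sample wells; inactive = z-score above -3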;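 also: negative z-score means lost luminescence so less FERM oligomerization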
CYP2C9 inhib: blockers of cytochrome P450 2C9 activity – biochemical, luminescence, ADME assay, primary screen; P11712; inhibition, % at 5 µM; CYP2C9 Supersomes, luciferin-H conversion; 20% of 96,000 active;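 active = blocking of liver enzyme CYP2C9 beyond about 50% at 5 µM, limit read from the data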
* = called active by the depositor. The list is not random: actives were taken first. Their share in the collection is about 27%.

`CCOCC(=O)Nc1nc2ccc(C)cc2s1` gave Cav32 inh -0.91 and PTK2B oligo ant -0.55.
For CCOc1ccc(-c2cc(C(=O)NCCCN3CCN(CC)CC3)c3ccccc3n2)cc1 the results were CYP2C19 activ 1.1, Cav32 inh 1, CYP2C19 inh -7, CYP2C9 activ 0.8, PTK2B oligo ant -0.79 and CYP2C9 inhib 19.
`COc1ccc(CCNC(=O)c2ccc(CNS(=O)(=O)c3cc(C)ccc3C)cc2)cc1OC` gave CYP2C19 activ 0.2, Cav32 inh -2, CYP2C19 inh 76*, CYP2C9 activ 0, PTK2B oligo ant -1.3 and CYP2C9 inhib 100*.
For O=C(CCN1C(=O)c2ccccc2C1=O)Nn1cnnc1 the results were CYP2C19 activ 1, Cav32 inh -0.11, CYP2C19 inh -2, CYP2C9 activ 0.1, PTK2B oligo ant -0.19 and CYP2C9 inhib 90*.
CCCCOC(=O)c1ccc(NC(=S)NC(=O)c2c(Br)c(C)nn2C)cc1 was read as PTK2B oligo ant 0.8.
For CC(C)COC(=O)N1CC(O)CC1C(=O)O (stereo not drawn) the results were CYP2C19 activ 0.9, Cav32 inh -0.033, CYP2C19 inh 5, CYP2C9 activ 1, PTK2B oligo ant 0.81 and CYP2C9 inhib 2.
COc1cc(Nc2ccccc2Cl)c([N+](=O)[O-])nc1[N+](=O)[O-] was read as CYP2C19 activ 0.2, Cav32 inh 0.25, CYP2C19 inh 81*, CYP2C9 activ 0.9, PTK2B oligo ant -0.57 and CYP2C9 inhib 8.
For O=C(NCC(=O)N(Cc1ccccc1)C(C(=O)NC1CCCC1)c1ccncc1)c1ccco1 (stereo not drawn) the results were Cav32 inh -0.0046 and PTK2B oligo ant 1.4.
For O=c1c(Cc2ccc(F)cc2)c(O)ccn1Cc1cccc(Cl)c1 the results were CYP2C19 activ 0.8, Cav32 inh -0.89, CYP2C19 inh 21, CYP2C9 activ 0.8, PTK2B oligo ant -1.1 and CYP2C9 inhib 16.
COc1ccc(Br)cc1CNC(=O)C1CCN(S(=O)(=O)N2CCCCC2)CC1 was read as CYP2C19 activ 0.8, Cav32 inh 0.049, CYP2C19 inh 23, CYP2C9 activ 2.2*, PTK2B oligo ant -0.64 and CYP2C9 inhib -119.
O=c1[nH]c(=O)n(Cc2ccco2)c2c1C(C(F)(F)F)(C(F)(F)F)N=C(Cc1ccccc1)N2 was read as CYP2C19 activ 0.7, Cav32 inh -3.1, CYP2C19 inh 33, CYP2C9 activ 0.2, PTK2B oligo ant -3.7* and CYP2C9 inhib 76*.
CC(C)Oc1ccc(N2CC(C(=O)Nc3ccccc3F)CC2=O)cc1 (stereo not drawn) was read as CYP2C19 activ 1.2, Cav32 inh -0.93, CYP2C19 inh -15, CYP2C9 activ 0.7, PTK2B oligo ant 0.17 and CYP2C9 inhib 32.
`COC(=O)Cc1c(O)ccn(Cc2ccccc2OC)c1=O` gave CYP2C19 activ 1, Cav32 inh 1.7, CYP2C19 inh 3, CYP2C9 activ 1, PTK2B oligo ant -1.6 and CYP2C9 inhib -4.
N#Cc1cc(S(=O)(=O)c2ccccc2)c(N)[nH]c1=O was read as CYP2C19 activ 0.9, Cav32 inh -0.067, CYP2C19 inh 6, CYP2C9 activ 0.6, PTK2B oligo ant -0.49 and CYP2C9 inhib 40.
Screening O=C(Nc1ccccc1)c1cc(Cl)nc2ccccc12 returned PTK2B oligo ant 0.89.
For O=C(O)c1ccc(N2Cc3ccccc3C2)cc1O the results were CYP2C19 activ 0.5, Cav32 inh -0.61, CYP2C19 inh 48, CYP2C9 activ 0.5, PTK2B oligo ant 0.33 and CYP2C9 inhib 53*.
For O=C(O)CCc1nn2c3ccccc3nc2n(-c2ccccc2)c1=O the results were CYP2C19 activ 1, Cav32 inh 0.16, CYP2C19 inh -3, CYP2C9 activ 1, PTK2B oligo ant 0.44 and CYP2C9 inhib -3.
CCCCc1nnc(NC(=O)C(C)Sc2nc(C)cc(=O)[nH]2)s1 (stereo not drawn) was read as CYP2C19 activ 0.9, Cav32 inh 1, CYP2C19 inh 13, CYP2C9 activ 0.8, PTK2B oligo ant -1.9 and CYP2C9 inhib 23.
`COc1ccc(C2C(C#N)=C(N)OC(C(C)(C)C)=C2C#N)cc1OC` (stereo not drawn) gave CYP2C19 activ 0.4, Cav32 inh 0.41, CYP2C19 inh 61*, CYP2C9 activ 0.1, PTK2B oligo ant 0.4 and CYP2C9 inhib 90*.
Screening COc1ccc(-c2nnc(SCC(=O)Nc3ncc(C(F)(F)F)cc3Cl)n2CC(C)C)cc1 returned PTK2B oligo ant -0.94.
Screening CCc1ccc(/C=C/C(=O)C2C(=O)c3ccccc3C2=O)cc1 returned CYP2C19 activ 1, Cav32 inh -3.8*, CYP2C19 inh 1, CYP2C9 activ 0.4, PTK2B oligo ant -0.34 and CYP2C9 inhib 60*.
Screening CC(=O)Nc1nc(=S)ss1 returned CYP2C19 activ 1.1, Cav32 inh -0.34, CYP2C19 inh -10, CYP2C9 activ 0.9, PTK2B oligo ant 0.82 and CYP2C9 inhib 12.
Screening COc1ccc(CC(C(=O)Nc2cccc(F)c2)c2nn[nH]n2)c(OC)c1 (stereo not drawn) returned CYP2C19 activ 0.7, Cav32 inh -0.81, CYP2C19 inh 29, CYP2C9 activ 0.7, PTK2B oligo ant 0.14 and CYP2C9 inhib 32.
C[C@H]1CC[C@@]2(O[C@@H](CCO)C[C@H](O)[C@H]2O)O1 was read as Cav32 inh 0.038.
COC(=O)c1cc(S(=O)(=O)n2nc(C)c(Br)c2C)c(Cl)cc1Cl was read as CYP2C19 activ 0.3, Cav32 inh 1.2, CYP2C19 inh 73*, CYP2C9 activ 0.7, PTK2B oligo ant 0.9 and CYP2C9 inhib 27.
For CCC(=O)Nc1cccc(-c2cn3ccsc3n2)c1 the results were CYP2C19 activ 1, Cav32 inh 0.63, CYP2C19 inh -1, CYP2C9 activ 1.5, PTK2B oligo ant -0.29 and CYP2C9 inhib -52.
`O=C1CN(C(=O)COC(=O)C2CCN(S(=O)(=O)c3ccccc3C(F)(F)F)CC2)c2ccccc2N1` gave CYP2C19 activ 0.4, Cav32 inh -0.13, CYP2C19 inh 57*, CYP2C9 activ 1.5, PTK2B oligo ant -0.43 and CYP2C9 inhib -51.
For Cc1nn(Cc2ccc(C(=O)Nc3ccc(C(=O)OC(C)C)cc3)o2)c(C)c1Cl the results were CYP2C19 activ 0.5, Cav32 inh -0.87, CYP2C19 inh 46, CYP2C9 activ 0.4, PTK2B oligo ant -1.2 and CYP2C9 inhib 63*.
CCCCNC(=O)CS(=O)Cc1nc(-c2ccc(C)cc2)oc1C (stereo not drawn) was read as CYP2C19 activ 1.1, Cav32 inh -2.4, CYP2C19 inh -7, CYP2C9 activ 0.8 and CYP2C9 inhib 15.
